According to the OligoGym collection:

These sequences were tested against NAT9 (assay: pooled miR-30 sensor sort-seq; sequence = guide strand). Details: shRNA.
Note: reference of the scale not given here.

Sequence	sensor-assay potency score (higher = more potent)
ACACTTGTCTGCATCTTCCTGC	0.498
TCAAACGCTGCAGCTCCTCTGA	-0.784
TTCATCCACTCGTGGTACCTGC	-1.04
ATCCACTCGTGGTACCTGCTGG	-0.384
TAAGGCTTCTCTTCCACGTGGC	0.678
TAGATCTGTGAGGAAGAGGTTC	-0.334
TGAAGTTTCTGGAACATCCGGA	0.756
TTGTCTGCATCTTCCTGCCAGC	-1.08
TACACTTGTCTGCATCTTCCTG	-0.99
TCTGATTTCATCCACTCGTGGT	-0.312
TGAAGGTACACTTGTCTGCATC	-1.11
TTGTTCACATGCAGTCTGCTGT	-0.324

Each sequence was assayed against NBPF1 in the same assay as above. Details: shRNA.

Sequence	sensor-assay potency score (higher = more potent)
TTCGTTGATCTTCTTCCCCTTC	-0.152
TTATGAGGTCTTCGCACTCTTC	-1.54
TTGATTTCTAAAATGTTCGTCT	0.0571
TCTTCGTTGATCTTCTTCCCCT	-0.277
TTTTCTTCGTTGATCTTCTTCC	-0.0891
TAAAATGTTCGTCTCTGCCTTC	-0.476
TTCGTCTCTGCCTTCTCGCTGG	0.0322
TTTATGAGGTCTTCGCACTCTT	0.0563
TTGGTCTTCTTCCTCTTCCTGG	-0.175
